# Source: PubChem
# In the library only some 19% were active in any assay of this set; here they are far more common.
# TDP1 cell CPT: qHTS for Inhibitors of human tyrosyl-DNA phosphodiesterase 1 (TDP1): qHTS in cells in presence of CPT. chicken DT40 Tdp1-/-;hTDP1 cells + 20 nM CPT, ATP luminescence, 48 h. Potency, µM (doses to about 46.2 µM), inactives show at the highest dose activity change, negative = growth inhibition, hits mostly inhibitors. actives 12% (n = 420,000). AID 686979, 2013; note: nearly all actives have a fitted effect of over 55% in size
#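 Chicken DT40 Tdp1-/- cells stably complemented with human TDP1 were seeded at 400 cells/well in medium containing 20 nM camptothecin, exposed to pin-transferred compounds, and grown at 37 °C for at least 48 hr. Viability was read as ATP luminescence.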
# DT40 TDP1 no CPT: qHTS for Inhibitors of human tyrosyl-DNA phosphodiesterase 1 (TDP1): qHTS in cells in absence of CPT. DT40 Tdp1-/- hTDP1 cells, no CPT, ATP luminescence, 48 h. Potency, µM (highest dose often 46.2 µM), for the others: top-dose activity change, negative = growth inhibition, actives largely listed as inhibitors. actives 15% (n = 420,000). AID 686978, 2013; note: nearly all actives have a fitted effect of over 55% in size
#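 Growth of hTDP1-complemented DT40 Tdp1-knockout cells is measured by ATP luminescence after at least 48 hr compound exposure at 37 °C, with DMSO substituting for the 20 nM CPT used in the parallel screen.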
# HT1080 IDH1KD tx: qHTS for induction of synthetic lethality in tumor cells producing 2HG: qHTS for the HT-1080-IDH1KD cell line; HT-1080 IDH1 knockdown viability, ATP luminescence, 48 h; Potency, µM (series often up to 46.1 µM), without a hit: at the top dose activity, negative = toxicity, actives largely listed as cytotoxic; actives 2% (n = 360,000);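 note: 0% = DMSO wells and -100% = cell-free medium wells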
#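 Knockdown cells (IDH1KD HT-1080) received compounds 2 h after plating at 750 cells/well and were kept 48 h at 37 °C in 5% FBS RPMI. A CellTiter-Glo luminescence read gave % activity for curve fitting.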
# KB-V1 MDR tox: qHTS assay for MDR1-selective chemotherapeutics: Primary screen using the drug-selected MDR subline cells KB-V1 | actives 3.4% (n = 400,000) | KB-V1 MDR cells viability, CellTiter-Glo, 72 h | Potency, µM (highest dose often 46.1 µM), actives largely listed as cytotoxic; note: nearly all actives have a fitted effect of over 60% in size
#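 Potencies derive from concentration-effect curves fitted to normalized luminescence (CellTiter-Glo) of KB-V1 cells treated for 72 h at 37 degrees C in phenol-red-free DMEM containing 10% FBS.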
# HT1080-NT tox: qHTS for induction of synthetic lethality in tumor cells producing 2HG: qHTS for the HT-1080-NT fibrosarcoma cell line; HT-1080-NT fibrosarcoma viability, CellTiter-Glo ATP luminescence, 48 h; Potency, µM (highest dose often 46.1 µM), inactives show at the top dose activity, negative = less viability, usual class: cytotoxic; actives 1.6% (n = 360,000); AID 686970, 2013;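 note: NT is the 2HG producing partner of a matched IDH1 knockdown line; 0% = DMSO-treated cells and -100% = media-only wells without cells; nearly all actives have a fitted effect of over 55% in size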
#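 Luminescent CellTiter-Glo readout after 48 hours of compound exposure at 37 degrees C defined viability of HT-1080-NT cells. Activity was normalized to DMSO wells and cell-free media wells; concentration-response curves were fitted and assigned curve classes.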
# KB-3-1 tox: qHTS assay for MDR1-selective chemotherapeutics: Primary screen using the parental adenocarcinoma cell KB-3-1; AID 1347075, 2019; KB-3-1 viability, CellTiter-Glo ATP luminescence, 72 h; Potency, µM (titrated, usually from 46.1 µM), most hits filed as cytotoxic; actives 1.4% (n = 400,000); note: nearly all actives have a fitted effect of over 60% in size
#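 Multi-concentration cytotoxicity screen in KB-3-1 cells grown in DMEM lacking phenol red with 10% FBS. After 72 h at 37 °C with compound, ATP-dependent luminescence was recorded.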
# The depositor's hits bear a star; i = inactive; ? = inconclusive; / = no result shown; ! = not confirmed by another sample; [ ] = dose if it differs, or a comment. Calls come from the whole dose curve; as a rule, active = well fitted curve in the direction sought with a large enough effect; inconclusive = small, poorly fitted or top-dose-only effect, or another doubt; inactive = no such curve, though single readings can be large; an effect the other way counts as inactive or inconclusive. Unless noted, % is set by controls: 0 for no effect and ±100 for the full control effect; potency is the fitted concentration of half-maximal effect.
SMILES,TDP1 cell CPT,DT40 TDP1 no CPT,HT1080 IDH1KD tx,KB-V1 MDR tox,HT1080-NT tox,KB-3-1 tox
Cc1ccc2c(c1)C1CN(C)CCC1N2C(=O)c1ccccc1NS(=O)(=O)c1cccc(C(F)(F)F)c1 (stereo not given),?,13µM*,?,i,-28%,i
CCCCCn1c(=O)c(C(=O)Nc2ccccc2Cl)c(O)c2ccccc21,5.2µM*,5.2µM*,3%,i,1%,i
CC(C)(C)OC(=O)NCc1ccc(CNC(=O)c2nc[nH]c2C(=O)NCc2ccc(CNC(=O)OC(C)(C)C)cc2)cc1,15µM*,21µM*,-3%,i,-5%,i
CCN(c1ccccc1)S(=O)(=O)c1ccc(C(=O)NC2CCCCC2)cc1,?,16µM*,-3%,i,2%,i
CC(C)OC(=O)OCOP(=O)(CO[C@H](C)Cn1cnc2c(N)ncnc21)OCOC(=O)OC(C)C,8.4µM*!,11µM*!,/,/,/,/
C[C@]12CCC(=O)C[C@@H]1CC[C@@H]1[C@@H]2CC[C@]2(C)[C@@H](O)CC[C@@H]12,9%,-22%,8%,16µM*,?,i
CCN(CC)C(=O)/C(Cl)=C(\C)OP(=O)(OC)OC,-4%,-3%,/,/,/,/
COc1ccc(SCC2CN(C)CCC2c2ccc(F)cc2)cc1 (stereo not given),?,?,-25%,i,?,i
Cc1ccc(S(=O)(=O)NC(=O)NC2CCCC2)cc1,5%,-1%,/,/,/,/
Cc1ccc(C(=O)Nc2cnn(-c3ccc(C(=O)N(C)Cc4n[nH]c5c4CCCC5)cc3)c2)c(C)c1,15%[9.04 µM],?,/,/,/,/
CCCCn1nnnc1C(c1ccc(OC)cc1)N1CCC2(CC1)C(=O)NCN2c1ccccc1 (stereo not given),18µM*,?,?,i,?,i
O=c1cccc2n1CC1CC2CN(Cc2cccc(Cl)c2Cl)C1 (stereo not given),?,-27%,?,18µM*,-28%,i
c1ccc(NC2=NCCS2)cc1,3%,-1%,-1%,i,1%,i
CCOc1ccc(NC2=NCCCS2)cc1,11%,-17%,14%,i,11%,i
COC(=O)c1ccc(N=C(c2ccccc2)c2c(O)n(C)c(=O)n(C)c2=O)cc1,?,23µM*,?,i,?,i
Cn1c(=O)oc2cc(S(=O)(=O)N3CCc4ccccc43)ccc21,?,-5%,?,?,-15%,?
N#Cc1cccc(NC(=O)N2CC[C@@]3(CCCN(C(=O)Oc4ccccc4)C3)C2)c1,-4%,?,/,/,/,/
C/C=C1\CN2[C@H]3C[C@@]45c6ccccc6N(C)[C@H]4[C@@H]2CC1C3[C@H]5O (stereo not given in full),4%,-3%,3%,i,7%,i
O=C(N/N=C/c1cccnc1)c1ccc(NC(=O)C(c2ccccc2)c2ccccc2)cc1,7.3µM*,12µM*,-1%,i,-11%,?
COc1nc2ccccc2c(=O)n1-c1ccc(Cl)cc1,?,-25%,2%,i,6%,i
CCn1c(NN=O)nc2ccccc21,7.3µM*,?,?,i,-25%,?
Cn1cc(C(=O)N2CCOCC2)c2ccccc21,-3%,13%,7%,i,5%,i
CCOP(=O)(OCC)C(Nc1cccc([N+](=O)[O-])c1)c1ccc(OC)cc1 (stereo not given),?,13µM*,-12%,?,2%,i
CCc1ccc(NC(=O)c2ccc(F)c(S(=O)(=O)N3CCc4ccccc4C3)c2)cc1,?,21µM*,/,/,/,/
